HepG2 tox – kills HepG2 cells in TGF-b inhibitor counter-screen; HepG2 CAGA-GFP viability, ATP luminescence, 18 h; Potency, µM (titrated, usually from 46.1 µM), for the others: at the top dose activity change, negative = cytotoxicity, actives largely listed as cytotoxic; 410,000 compounds, 0.76% hits; AID 588856; also: potency is read from the fitted curve at half-maximal effect
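CellTiter-Glo luminescence gave cytotoxicity after 18 hours at 37 degrees C. The cells were HepG2 CAGA-GFP in 1% FBS DMEM, stimulated with 500 pg/mL TGF-beta after compound addition. %Activity was normalised to no-cell wells (complete cell-killing) and DMSO (no toxicity), and curves were fitted and classified.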
DRD3 agonist – D3 dopamine receptor (human) agonism. D3R DiscoveRx beta-arrestin cells, luminescence, 90 min. AID 652048. max activation, %. 410,000 compounds, 0.58% hits. P35462; in the data active = max activation above about 30%; also: 0% is about no effect
Target sequence (P35462 whole entry, looked up): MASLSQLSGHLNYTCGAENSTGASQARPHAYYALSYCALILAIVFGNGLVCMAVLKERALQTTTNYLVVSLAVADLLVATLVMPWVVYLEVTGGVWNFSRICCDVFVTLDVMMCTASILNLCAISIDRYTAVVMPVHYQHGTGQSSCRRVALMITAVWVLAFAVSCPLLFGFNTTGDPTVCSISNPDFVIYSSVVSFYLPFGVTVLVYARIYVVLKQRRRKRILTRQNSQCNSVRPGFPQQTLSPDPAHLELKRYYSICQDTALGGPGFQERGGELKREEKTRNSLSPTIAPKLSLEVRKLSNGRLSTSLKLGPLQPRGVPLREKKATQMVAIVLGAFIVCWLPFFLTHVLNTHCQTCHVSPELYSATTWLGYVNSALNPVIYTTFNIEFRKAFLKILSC
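Agonist mode: compounds and dopamine controls were applied to plated cells for 90 min at 37 degrees C after an overnight attachment at 1500 cells/well. Luminescent read-out followed 30 - 60 minutes at room temperature with DiscoveRx detection reagent.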
TGFb SMAD3 inh – inhibitors of TGF-b signaling. Potency, µM (titrated, usually from 46.1 µM), without a hit: at the top dose activity, negative = inhibition, usual class: inhibitors. HepG2 CAGA-GFP TGF-b/SMAD3 reporter, GFP fluorescence, 18 h; TGF-beta stimulated, 500 pg/mL final. AID 588855. 410,000 compounds, 1.2% hits; also: potency is read from the fitted curve at half-maximal effect; % is scaled to controls: 0 for no effect and ±100 for the full control effect; nearly all actives have a fitted effect of over 65% in size
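HEPG2 CAGA-GFP cells (1000/well, DMEM with 1% FBS) were pre-incubated 2 h at 37 degrees C, given compound by pin tool, then stimulated with TGF-beta at 500 pg/mL final for 18 h before per-cell GFP fluorescence imaging.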
D3 antag – antagonists of human D3 dopamine receptor. D3R cells, DiscoveRx beta-arrestin luminescence, antagonist mode; stronger effect = lower value. 360,000 compounds, 2.5% hits. P35462. max response, negative = inhibition, %; in the data active = max response below about -50%; inconclusive = no clear call, values can overlap the other calls; also: % is scaled to controls: 0 for no effect and ±100 for the full control effect
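Cells plated overnight at 1500 cells/well, then exposed to library compounds with dopamine controls for 90 minutes at 37 degrees C. DiscoveRx reagent added for 30–60 minutes at room temperature; luminescence read, quantitative HTS format.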
S2 tox – cell viability loss in ATXN counter-screen; S2 cells (HEK-293 line with an ATXN2-luciferase reporter) viability, CellTiter-Fluor protease fluorescence, 24 h; Potency, µM (top dose mostly 56.7 µM), most hits filed as cytotoxic; 400,000 compounds, 0.49% hits; AID 651635; also: potency is read from the fitted curve at half-maximal effect; nearly all actives have a fitted effect of over 40% in size
ATXN2 expr inh – inhibitors of ATXN2 expression | HEK-293 ATXN2-luciferase reporter, luminescence, 24 h | Potency, µM (highest dose often 57 µM), for inactives: at the highest dose activity change, negative = inhibition, hits mostly inhibitors | 360,000 compounds, 0.72% hits | AID 1745845; also: potency is read from the fitted curve at half-maximal effect; % is scaled to controls: 0 for no effect and ±100 for the full control effect; nearly all actives have a fitted effect of over 55% in size
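qHTS (up to 57 uM final) was run with 24 h compound exposure of reporter cells at 37 °C. Each well was multiplexed: SteadyGlo luminescence measured ATXN2-luciferase expression after a fluorogenic Gly-Phe-AFC viability readout (25 uM final).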
The depositor's hits bear a star; i = inactive; u = inconclusive; x = no result given; [ ] = dose if it differs, or a comment. Compounds with a hit are over-represented: about 4.7% of the library has one in this group of screens. Unless noted, calls follow the shape of the dose curve; as a rule, active = well fitted curve in the direction sought with a large enough effect; inconclusive = small, poorly fitted or top-dose-only effect, or another doubt; inactive = no such curve, though single readings can be large; an effect the other way counts as inactive or inconclusive.

SMILES	HepG2 tox	DRD3 agonist	TGFb SMAD3 inh	D3 antag	S2 tox	ATXN2 expr inh
CCc1sc(-c2cc3cccc(OC)c3oc2=O)nc1-c1ccccc1	-7%	x	-4%	x	x	x
CC1(C(=O)NS(=O)(=O)c2cccc(Cl)c2)CCN1C(=O)CC1CC1 (configuration not stated)	-9%	52*	1%	0	i	0%
C[C@H](O)[C@@H]1CN2CCc3c([nH]c4ccccc34)[C@@H]2C[C@@H]1N(C)C(=O)Nc1cc(Cl)cc(Cl)c1	-19%	-15	u	-50*	i	-6%
COc1ccc(C2=Nn3c(nnc3-c3ccc(OC)cc3)SC2)cc1	-1%	-6	u	u	i	-24%
CCN(CC)C(=O)Cn1cc(SCC(=O)Nc2cc(OC)ccc2OC)c2ccccc21	-6%	-13	0%	x	x	x
COc1ccccc1OCCCCN1CCCCC1	-11%	-4	2%	u	x	x
Cc1ccc(-n2ncc(C(=O)NCCN3CCc4ccccc4C3)c2C2CCN(C(=O)OC(C)(C)C)CC2)c(C)c1	-45%	-29	16µM*	x	x	u
FC(F)(F)c1cccc(OCCN2CCN(Cc3ccccc3)CC2)c1	-2%	-52	-5%	-82*	i	u
O=C(Nc1ccc(F)cc1F)c1c(C(F)(F)F)ccnc1Oc1ccc(Cl)cc1	15%	-9	1%	4	i	-10%
COC(=O)[C@]12CCCCC=C1N(Cc1ccc3c(c1)OCO3)C(=O)[C@H](CC(=O)NCC1CCCCC1)C2	x	3	x	-6	x	x
CN(C)CCCOC(=O)N1c2ccccc2C=Cc2ccccc21	-30%	-2	0%	-61*	i	x
CCN(Cc1ccccc1)C(=O)Cn1cc(S(=O)(=O)NC)c(S(=O)(=O)NC)c1	-7%	0	24%	-52*	i	x
CCCCCCCCNS(=O)(=O)CCNCc1ccccc1OC	13µM*	-14	u	-51*	u	-36%
Cc1cc([N+](=O)[O-])ccc1NCc1ccc2ccccc2c1	-7%	-12	20µM*	-11	i	5%
CCN1CC=C2C(C#N)=C(N)C(C#N)(C#N)C(c3cc(Cl)ccc3Cl)C2C1 (configuration not stated)	-54%	-18	0%	-90*	i	-9%
Cc1cc(-c2ccnc(-n3ncc(C(=O)N(C)CC(O)c4ccccc4)c3C)n2)c(C)s1 (configuration not stated)	x	x	x	x	i	x
CN(CC1CCCN(CCc2cccc(C(F)(F)F)c2)C1)C(=O)c1cc2ccccc2o1 (configuration not stated)	-82%	-21	13µM*	-74*	u	x
C[Si](C)(C)O[Si](C)(C)C	x	3	x	x	x	x
CCC/C(C#CCCN1C(=O)c2ccccc2C1=O)=C1/c2ccccc2C(=O)N1c1ccccc1	-4%	3	-3%	104	u	u
COc1ccc(-c2nn(-c3ccccc3)cc2C(=O)N(C)CC(=O)Nc2cccc(F)c2)cc1	-38%	0	u	-1	u	x
CSc1ccc(CCNC(=O)Cn2ccc3cc(S(=O)(=O)N4CCCCCC4)ccc32)cc1	-17%	-20	-8%	x	i	-24%
COC(=O)c1c(NC(=O)Cc2ccccc2)sc2c1CCN(C(C)C)C2	0%	-11	4%	u	u	-28%
Cc1cc(C)cc(NC(=O)CCc2nnc3n(C)c(=O)c4sccc4n23)c1	-5%	1	3%	x	i	1%
COc1ccc(CN(C)C[C@@H]2OCCCC[C@H](C)Oc3ccc(NC(=O)Nc4ccc(F)cc4)cc3C(=O)N([C@H](C)CO)C[C@H]2C)cc1	25µM*	4	u	-14	18µM*	u
Cc1[nH]c2ccccc2c1CCNC(=O)c1ccc2c(c1[N+](=O)[O-])C(=O)c1ccccc1C2=O	-34%	-16	u	-85*	u	-10%

Bioassay records (PubChem BioAssay)
